# Bioassay records from PubChem BioAssay.
# Hits are enriched below; roughly 4.1% of the tested compounds scored in any of these assays.
# AmpC inh no detg = blocks E. coli AmpC beta-lactamase in detergent-free assay; P00811; AmpC nitrocefin hydrolysis, absorbance 480 nm, 0.0001% Triton; Potency, µM (highest dose often 57.1 µM), inactives show at the top dose activity change, negative = inhibition, usual class: inhibitors; 330,000 tested, 0.52% active;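 note: plate controls were no compound for no effect and no enzyme for full effect; nearly all actives have a fitted effect of over 20% in size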
# Target sequence (P00811 whole entry, looked up): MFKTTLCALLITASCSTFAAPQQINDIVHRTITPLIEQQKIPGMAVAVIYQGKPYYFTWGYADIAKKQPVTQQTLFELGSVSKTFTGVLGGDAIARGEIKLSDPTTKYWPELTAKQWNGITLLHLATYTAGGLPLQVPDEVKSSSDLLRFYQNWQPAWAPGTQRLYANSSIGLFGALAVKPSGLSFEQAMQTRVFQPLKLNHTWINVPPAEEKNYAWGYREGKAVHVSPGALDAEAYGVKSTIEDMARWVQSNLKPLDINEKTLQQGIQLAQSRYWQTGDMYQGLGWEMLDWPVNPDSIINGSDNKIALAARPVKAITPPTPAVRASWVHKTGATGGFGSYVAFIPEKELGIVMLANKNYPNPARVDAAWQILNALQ
#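 20 mM phosphate pH 7.0 + 0.01% (detergent screen) or 0.0001% Triton X-100; 5.3 nM AmpC reagent; cpd preinc 15 min RT; nitrocefin (800 uM stock) to start; A480 q20 s × 4 min; Activity was normalised to no-enzyme and no-compound control wells.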
# Sm TGR inh = inhibitors of Schistosoma mansoni thioredoxin glutathione reductase | purified TGR, DTNB reduction, TNB absorbance 405 nm | Potency, µM (doses to about 114 µM), inactives show at the top dose activity change, negative = inhibition, hits mostly inhibitors | 360,000 tested, 3% active | AID 485364; note: nearly all actives have a fitted effect of over 60% in size
#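 First, TGR (20 nM dispensed) and NADPH were mixed with compound. Second, a 15 min room-temperature incubation followed. Third, further NADPH and then DTNB were added to start the reaction. Finally, TNB absorbance was monitored kinetically.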
# AmpC inh detg = blocks E. coli AmpC beta-lactamase in detergent assay | P00811 | AmpC hydrolysis of nitrocefin, absorbance 480 nm, 0.01% Triton | Potency, µM (top dose mostly 114 µM), for inactives: top-dose activity change, negative = inhibition, actives largely listed as inhibitors | 370,000 tested, 0.041% active | AID 485294;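 note: 0% = no-compound wells and -100% = no-enzyme wells; nearly all actives have a fitted effect of over 25% in size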
#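 AmpC (5.3 nM in the dispensed reagent) in 20 mM phosphate pH 7.0 with 0.01% (detergent screen) or 0.0001% Triton X-100 was preincubated with compounds for 15 min at room temperature. Nitrocefin was then added from an 800 uM solution, and hydrolysis was followed at 480 nm.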
# FMDV inh = blocks foot and mouth disease virus; FMDV antiviral cell-based qHTS; Potency, µM (doses to about 57.9 µM), inactives show top-dose activity change, negative = inhibition, actives largely listed as inhibitors; 410,000 tested, 1.2% active; calls by dose curve; tested in HEK293T cells; note: read-out not given here; nearly all actives have a fitted effect of over 45% in size
# AMA1-RON2 inh = disrupts binding of P. falciparum AMA1 to RON2; AlphaScreen AMA1-biotinylated RON2 peptide binding; Potency, µM (top dose mostly 58.2 µM), for the others: at the highest dose activity change, negative = inhibition, usual class: inhibitors; 360,000 tested, 0.2% active;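 note: 0% = vehicle wells and -100% = peptide control; nearly all actives have a fitted effect of over 45% in size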
#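 AMA1 (3D7) with his tag at 25 nM final met compounds first, then biotinylated RON2 peptide at 25 nM; detection used donor plus acceptor beads, 10 µg/mL apiece, read by AlphaScreen after 30 min at room temperature.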
# Numbers without * were called inactive; ? = inconclusive; / = not tested or not shown. Unless noted, calls come from the whole dose curve; as a rule, active = well fitted curve in the direction sought with a large enough effect; inconclusive = small, poorly fitted or top-dose-only effect, or another doubt; inactive = no such curve, though single readings can be large; an effect the other way counts as inactive or inconclusive. Unless noted, % is set by controls: 0 for no effect and ±100 for the full control effect; potency is the fitted concentration of half-maximal effect.
SMILES,AmpC inh no detg,Sm TGR inh,AmpC inh detg,FMDV inh,AMA1-RON2 inh
Cc1cccc(CSc2nnc3[nH]c(=O)cc(-c4ccccc4)n23)c1,/,4%,0%,0%,/
CC(C)(C)C1CCc2onc(C(=O)Nc3sc4c(c3C(N)=O)CCCC4)c2C1 (centres undefined),/,5%,-7%,7%,/
Cc1ccc(C(=O)N/C(=C\c2ccccc2F)c2nc(=S)[nH][nH]2)cc1,25µM*,-10%,-2%,-2%,50%
CSCCC(NS(=O)(=O)c1ccc2ccccc2c1)C(=O)OCC(=O)c1ccc(C(C)C)cc1 (centres undefined),7.9µM*,-1%,-7%,-4%,-13%
Cc1ccc(-c2nn(-c3ccccc3)cc2/C=C(\C#N)c2cccc(C#N)c2)o1,-29%,50µM*,-14%,-2%,11%
COc1ccc(N=C2S/C(=C\c3ccc(OCC(=O)O)cc3)C(=O)N2CCc2c[nH]c3ccccc23)cc1,38%,/,-7%,2%,-25%
Cc1ccc(S(=O)(=O)Nc2cccc3cccnc23)cc1,-23%,6%,-10%,28µM*,82%
COc1ccc2c(c1)OC1=C(C(=O)CCC1)C2C1=C(O)CCCC1=O (centres undefined),-15%,18µM*,-2%,?,-3%
O=C(CCn1c(=O)c2cccn2c2ccc(F)cc21)NCc1ccccc1F,/,2%,1%,-5%,/
COc1ccc(S(=O)(=O)N(C)C(C)CCc2ccco2)cc1 (centres undefined),-39%,20µM*,-7%,-6%,0%
CC(C)C(c1nnnn1Cc1ccco1)N1CCN(c2nc3ccccc3s2)CC1 (centres undefined),10%,?,?,22µM*,0%
Cc1ccc2c(Sc3ccc(Cl)cc3)c(C(=O)N3CCCCC3)[nH]c2c1,/,0%,19%,0%,/
CN1CCN(C(=S)c2ccc(OCC(=O)Nc3cccc(C(F)(F)F)c3)cc2)CC1,81%,2%,-9%,20µM*,-11%
COC(=O)CC1C(=O)NC2CCCCC2N1C(=O)CCl (centres undefined),3%,6.3µM*,1%,?,-4%
CCN(CCO)c1ccc(NC(=S)Nc2cccc(S(=O)(=O)N(C)C)c2)cc1,-22%,40µM*,-9%,-17%,-7%
C[N+](C)(C)Cc1ccccc1,-11%,5%,-10%,35µM*,4%
COc1ccc(C(c2oc(CO)cc(=O)c2O)c2oc(CO)cc(=O)c2O)cc1OC,1%,?,-6%,2%,4%
Cc1sc2nc(C(C)C)nc(SCC(=O)NC3CC3)c2c1C,-13%,-2%,14µM*,-9%,5%
COc1ccc(-c2noc(CSc3nnc(-c4ccncc4)n3-c3ccc(OC)cc3)n2)cc1,/,-2%,-3%,0%,/
CCOc1ccc(C2/C(=C(/O)c3ccc4c(c3)CC(C)O4)C(=O)C(=O)N2CCCn2ccnc2)cc1OCC (centres undefined),166%,89µM*,-2%,-25%,7%
Cc1ccc(NC(=O)CN2C(=O)N/C(=C\c3cccn3-c3cccc(C(=O)O)c3)C2=O)cc1,-21%,-22%,-1%,10%,10%
COc1cc(CN2CCC3(CC2)CC3C(=O)Nc2ccc3sc(C)nc3c2)ccc1F (centres undefined),/,/,/,-10%,/
Cc1ccc(Cl)c(NC(=O)CCl)c1Cl,-14%,32µM*,-9%,-19%,8%
CCN(C(=O)Cn1c(SCC(=O)Nc2ccc(OC)cc2)nc2ccccc21)c1cccc(C)c1,/,-1%,1%,-18%,/
COc1ccc(S(=O)(=O)Cc2ccc(C(=O)N3CCc4ccccc4C3)o2)cc1,40%,20µM*,-1%,-9%,10%
SMILES,AmpC inh no detg,Sm TGR inh,AmpC inh detg,FMDV inh,AMA1-RON2 inh
CCc1ccccc1NC(=O)CNC(=O)c1n[nH]c(=O)c2ccccc12,-13%,-5%,4%,25µM*,-14%
CCOc1ccc(CCNC(=O)c2cccc(S(=O)(=O)N3CCCCC3)c2)cc1OCC,16%,-3%,-15%,28µM*,-6%
COc1ccc2c(C(=O)CCl)c[nH]c2c1,-14%,4.5µM*,?,35µM*,-16%
Cn1c(=O)n(C)c2cc(N3CCOCC3)c(NC(=O)c3ccc(C(C)(C)C)cc3)cc21,/,0%,27%,-14%,/
Cc1ccc(/C=C/C(=O)N2CCCC(C(N)=O)C2)o1 (centres undefined),-3%,32µM*,5%,9%,10%
C/C(=C\c1ccccc1F)C1Nc2cccc3cccc(c23)N1,-29%,?,3%,-1%,/
CCN(CC)CC(=O)Nc1sc(C)cc1C(=O)c1ccccc1,0%,-12%,2%,-27%,20%
O=C(C1=C[C@H](c2ccccc2)C[C@H](OCCCCO)O1)N1CCOCC1,18%,45µM*,9%,-8%,33%
O=C(CN1c2ccccc2Sc2ccccc21)NNC(=S)Nc1ccc(Cl)cc1,-48%,0%,18%,20%,20%
C=CCc1cc(OC)ccc1OCCN1CC(C)OC(C)C1 (centres undefined),21%,1%,-10%,-14%,13µM*
Cc1ccc(NC(=O)c2cc3nc(-c4ccc5c(c4)OCO5)cc(C(F)(F)F)n3n2)cc1Cl,/,14%,1%,-17%,/
Cc1ccc(C)c2[nH]c(=O)c(CCNC(=O)Cc3cccs3)cc12,-6%,0%,-15%,-4%,-7%
O=C(NC1CCN(C(=O)Nc2cccc(Cl)c2)CC1)c1ccco1,-2%,-9%,-14%,-11%,19%
COc1ccc(N=C2S/C(=C\c3ccc(N4CCOCC4)o3)C(=O)N2CCc2c[nH]c3ccccc23)cc1,26%,13µM*,-9%,/,/
COc1ccc(N2C(=O)CC(Cc3ccccc3)C2=O)cc1 (centres undefined),-22%,5%,?,28%,-8%
NS(=O)(=O)c1ccc(NC(=O)COc2cccc3ccccc23)cc1,13µM*,3%,1%,0%,-1%
O=C(Nc1cccc(N2C(=O)C=CC2=O)c1)c1cccs1,-47%,0.4µM*,?,/,/
CC1(C)c2[nH]c3ccccc3c2C[C@@H]2C(=O)N(Cc3ccccc3Cl)C(=O)N21,/,/,/,-3%,/
CC1=CC(=O)c2c(O)cccc2C1=O,/,/,/,8.9µM*,/
O=C(c1cnccn1)N1CCC[C@@]2(CCN(Cc3ccccc3)C2)C1,/,/,/,3%,/
O=C(CSc1nc2c([nH]c3ccccc32)c(=O)n1-c1ccc(Cl)cc1)N1CCCCCC1,/,0%,6%,-33%,/
O=C1c2cccnc2C(Nc2ccccc2)N1Cc1ccco1 (centres undefined),-6%,25µM*,-1%,2%,-14%
